Measurements reported in the OligoGym collection.
Note: reference of the scale not given here.

These sequences were tested against ALAD (assay: pooled miR-30 sensor sort-seq; sequence = guide strand). Details: shRNA.
TCGTCCTTGGGAACTCTGCTGG showed a sensor-assay potency score (higher = more potent) of -1.05. TAGTGGGTGGAAGTAGCCGCTG was tested, and the sensor-assay potency score (higher = more potent) was -1.31. TAGGTGATGATGATGTCAGCAC was tested, and the sensor-assay potency score (higher = more potent) was 0.277. TACCACCTGACATCCTGCCTTG was tested, and the sensor-assay potency score (higher = more potent) was -0.254. Work on ATGTCAGCACCTGCTCTGCGGA yielded a sensor-assay potency score (higher = more potent) of -1.76. Work on TTTAAAGTTCTAGTTCTTGGGC yielded a sensor-assay potency score (higher = more potent) of -0.0518. TGATGATGATGTCAGCACCTGC was tested, and the sensor-assay potency score (higher = more potent) was -1.54. In the case of ATGATGTCAGCACCTGCTCTGC, the sensor-assay potency score (higher = more potent) is reported as -1.4. TATGTCATCAGGAACATCCGTG was tested, and the sensor-assay potency score (higher = more potent) was 0.268. ACATCCGTGACAAAGATGGGGT gave a sensor-assay potency score (higher = more potent) of 0.0537. AAATTTGGCACTGTAGCTCATC showed a sensor-assay potency score (higher = more potent) of -0.696. Sequence AAGCTGGGCTTGACTTAGCTGC has a sensor-assay potency score (higher = more potent) of -1.16. In the case of TGGATTGCCTCAATAGCTGGGG, the sensor-assay potency score (higher = more potent) is reported as -0.361.

What follows are sequences tested against ALDH1A1 in the same assay as above. Details: shRNA.
Work on ATATTGTTCCTTGTCAATCTGA yielded a sensor-assay potency score (higher = more potent) of 0.00946. TAACATTAGAGAACACTGTGGG showed a sensor-assay potency score (higher = more potent) of 0.962. With TGTCTTTGGTAAACACTCCTGC the sensor-assay potency score (higher = more potent) was 0.136. TTAGCTATTGAAGAGCTTCTCT gave a sensor-assay potency score (higher = more potent) of 0.445. TGCCTTGTCAACATCCTCCTTA showed a sensor-assay potency score (higher = more potent) of 0.465. TGATTTGCTGCACTGGTCCAAA showed a sensor-assay potency score (higher = more potent) of -0.586. TAGCAATTCACCCACACTGTTC gave a sensor-assay potency score (higher = more potent) of -1.07. Work on TTATCTCCTTCTTCTACCTGGC yielded a sensor-assay potency score (higher = more potent) of -0.0648. TTGGTAAACACTCCTGCTGATA was tested, and the sensor-assay potency score (higher = more potent) was -1.11. With TTAAAATCTACTATATTAGTGA the sensor-assay potency score (higher = more potent) was 0.534. Sequence TGTAACATTAGAGAACACTGTG has a sensor-assay potency score (higher = more potent) of 0.545. TAGAAAGTATTGTTTGCTCTTT showed a sensor-assay potency score (higher = more potent) of -0.662. Sequence AAATTCAACAGCATTGTCCAAG has a sensor-assay potency score (higher = more potent) of -0.656. For TATTGTTCCTTGTCAATCTGAG, the sensor-assay potency score (higher = more potent) was 0.207. In the case of TAGCGCAATGTTTTGATGCAGC, the sensor-assay potency score (higher = more potent) is reported as -0.601. For TAATTCTTTCAGAAGAAGCTAC, the sensor-assay potency score (higher = more potent) was -0.0936. Sequence TTCATTGACTCCATTGTCGCCA has a sensor-assay potency score (higher = more potent) of 0.315. TTGAATCTTCAAATCGGTGAGT gave a sensor-assay potency score (higher = more potent) of 0.0111. In the case of TATATTAGTGACTGTAAGGAGA, the sensor-assay potency score (higher = more potent) is reported as -0.658. TACTTTGTCTATATCCATGTGA was tested, and the sensor-assay potency score (higher = more potent) was 0.349. AATACTAATATGATTTAGCTTA gave a sensor-assay potency score (higher = more potent) of -0.152. Sequence TTAAAGACAGGAAATTTCTTGC has a sensor-assay potency score (higher = more potent) of -0.236. TTAGAGAACACTGTGGGCTGGA was tested, and the sensor-assay potency score (higher = more potent) was 0.618.

These sequences were tested against ALDH1A3 in the same assay as above. Details: shRNA.
In the case of TTTATCACTTCTTCGATACTTT, the sensor-assay potency score (higher = more potent) is reported as -0.132. TTTCTTGGCATACTCCACGCTC showed a sensor-assay potency score (higher = more potent) of -0.65. TTGTTGATAAATATCTTGGTGA gave a sensor-assay potency score (higher = more potent) of 0.169. With TTCCACTTCACATATTTGCTCC the sensor-assay potency score (higher = more potent) was -0.153.
